Source: PubChem BioAssay (Tox21)
Results filed as inconclusive are left out. Calls of active or inactive are those of the source. Unless noted, the call rests on the fitted dose curve.

Legend:
[1] = Nuclear factor erythroid 2-related factor 2/antioxidant responsive element (Nrf2/ARE) small molecule agonists: qHTS cell viability counter screen in human keratinocytes (AID 1919968; active means well fitted curve in the direction sought with a large enough effect in the repeat runs; an effect the other way counts as inactive or inconclusive; further: nearly all actives have a fitted effect of over 55% in size)
How it was run: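 KeratinoSens cells (HaCaT keratinocytes stably carrying an ARE-luciferase reporter) were seeded at 1,500 cells/well and rested 5 h at 37 C/5% CO2. They were then exposed to compounds in DMSO for 23 h. Viability was read by CellTiter-Fluor fluorescence after 1 h.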

[2] = Nuclear factor erythroid 2-related factor 2/antioxidant responsive element (Nrf2/ARE) small molecule agonists: luciferase reporter gene qHTS assay in human keratinocytes (AID 1919969); further: nearly all actives have a fitted effect of over 35% in size
[3] = target: Gonadotropin-releasing hormone receptor (Homo sapiens) (UniProt P30968); assay: Human gonadotropin-releasing hormone receptor (GnRHR) small molecule agonists, calcium flux assay in GnRHR-HEK293 cells (AID 1920063); further: nearly all actives have a fitted effect of over 35% in size
How it was run: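 HEK293 cells stably expressing human GnRHR were plated 18 h at 37 °C, loaded with calcium dye 1 h at 37 °C, then given compound in agonist mode; fluorescence (Ex/Em 480/540) read kinetically for 3 min at 1 s intervals.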

[4] = target: KiSS-1 receptor (Homo sapiens) (UniProt Q969F8); assay: Human kisspeptin (KISS1R) small molecule agonists, calcium flux assay in KISS1R-HEK293 cells (AID 1920064; active means well fitted curve in the direction sought with a large enough effect in the repeat runs; an effect the other way counts as inactive or inconclusive)
How it was run: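 HEK293 cells stably expressing human KISS1R were plated 18 h at 37 °C, loaded with calcium dye for 1 h at 37 °C, then given compound by pin tool. Fluorescence (Ex/Em 480/540) was read kinetically for 3 min.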

[5] = G protein-coupled receptor (GPCR) small molecule agonists, calcium flux assay: HEK293 wild type cell line counter screen (AID 1920065)
How it was run: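 Cells were plated and cultured 18 h at 37 C/5% CO2, then loaded with calcium dye for 1 h at 37 C. Compounds in DMSO were pin-transferred in agonist mode, and fluorescence (Ex/Em 480/540) was read kinetically for 3 min at 1 s intervals.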

[6] = p53 small molecule agonists, cell-based qHTS assay with human liver microsomes (AID 1963577);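 further: p53 response element beta-lactamase reporter cells with liver microsomes plus NADPH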
How it was run: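 16 h, 37 C exposure of p53RE-bla cells to compounds with human liver microsomes and NADPH (0.5 mg/mL final each); detection via LiveBLAzer mixture, 2 h dark at room temperature.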

[7] = p53 small molecule agonists, cell-based qHTS assay with rat liver microsomes (AID 1963578)
How it was run: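 With rat liver microsomes and NADPH present (0.5 mg/mL final each), p53RE-bla cells are treated with compound for 16 h at 37 C. LiveBLAzer detection mixture is then applied for 2 h at room temperature in the dark.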

[8] = p53 small molecule agonists, cell-based qHTS assay with human liver microsomes: qHTS cell viability counter screen (AID 1963579); further: nearly all actives have a fitted effect of over 45% in size
How it was run: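 In this multiplexed counter screen, the reporter plates were subsequently treated with CellTiter-Glo so that cell viability, reflected by luminescence, could be recorded for p53RE-bla cells dosed 16 h with compounds under microsomal activation (HLM and NADPH).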

[9] = p53 small molecule agonists, cell-based qHTS assay with rat liver microsomes: qHTS cell viability counter screen (AID 1963580); further: nearly all actives have a fitted effect of over 45% in size
How it was run: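 Viability is assessed in parallel with the p53 reporter read: HCT-116 p53RE-bla cells receive compounds plus rat microsomes and NADPH (0.5 mg/mL final apiece), incubate 16 h at 37 C, and then CellTiter-Glo luminescence is recorded.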

[10] = p53 small molecule agonists, cell-based qHTS assay: qHTS cell viability counter screen (AID 1963581); further: nearly all actives have a fitted effect of over 45% in size
How it was run: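 p53RE-bla HCT-116 cells were exposed to compounds for 16 h at 37 C; after the beta-lactamase FRET read in the same wells, CellTiter-Glo was added and luminescence (intracellular ATP) read after 30 min at room temperature.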

[11] = p53 small molecule agonists, cell-based qHTS assay (AID 1963582; active means well fitted activation curve with a large enough effect in the signal ratio in the repeat runs, not every such curve was filed as active; the % refers to the signal ratio)
How it was run: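 p53RE-bla beta-lactamase reporter cells rested 5 h at 37 C/5% CO2, then received compounds in DMSO by pin transfer and were incubated 16 h at 37 C. LiveBLAzer B/G FRET substrate was loaded for 2 h at room temperature before fluorescence reading.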

[12] = target: 5-hydroxytryptamine receptor 2A (Homo sapiens) (UniProt P28223); assay: 5-hydroxytryptamine receptor 2A (HTR2A) small molecule antagonists, cell-based qHTS assay (AID 1963586); further: nearly all actives have a fitted effect of over 45% in size
How it was run: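 Antagonist-mode intracellular calcium assay: DOI (4 nM) added after 5 min compound pre-incubation at room temperature to dye-loaded HTR2A-CHO cells. Fluorescence followed for 3 min, sampled every second.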

[13] = target: 5-hydroxytryptamine receptor 2A (Homo sapiens) (UniProt P28223); assay: 5-hydroxytryptamine receptor 2A (HTR2A) small molecule agonists, cell-based qHTS assay (AID 1963587); further: nearly all actives have a fitted effect of over 30% in size
How it was run: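 CHO cells stably expressing human HTR2A, plated 18 h, loaded with calcium dye 1 h at 37 C. Agonist mode: compounds added and intracellular calcium fluorescence recorded kinetically for 2 min at 1 sec intervals.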

[14] = target: Muscarinic acetylcholine receptor M1 (Homo sapiens) (UniProt P11229); assay: Cholinergic receptor muscarinic 1 (CHRM1) small molecule antagonists, cell-based qHTS assay (AID 1963588); further: nearly all actives have a fitted effect of over 40% in size
How it was run: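 CHRM1-CHO calcium-flux assay, antagonist mode. Cells were seeded 18 h, dye-loaded 1 h at 37 C and given compound for 5 min at RT, then acetylcholine was added at 50nM. FDSS fluorescence was read 3 min; 15 concentrations, three runs.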

[15] = target: Muscarinic acetylcholine receptor M1 (Homo sapiens) (UniProt P11229); assay: Cholinergic receptor muscarinic 1 (CHRM1) small molecule agonists, cell-based qHTS assay (AID 1963589); further: nearly all actives have a fitted effect of over 35% in size
How it was run: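 CHO cells stably expressing human CHRM1, seeded 18 h at 37 C/5% CO2, dye-loaded 1 h at 37 C, then given compound in agonist mode; intracellular calcium fluorescence read kinetically at 1 s intervals. Fifteen concentrations, three independent runs.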

[16] = cAMP Responsive Elements (CRE) small molecule agonists, cell-based qHTS assay (AID 1963590)
How it was run: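 CRE-bla HEK 293T cells in DMEM with 10% dialyzed FBS, NEAA, pyruvate and 25 mM HEPES were plated 18 h at 37 C/5% CO2, then exposed to compounds in DMSO for 3 h before LiveBLAzer B/G FRET substrate addition.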

[17] = cAMP Responsive Elements (CRE) small molecule antagonists, cell-based qHTS assay (AID 1963591; active means well fitted inhibition curve with a large enough effect in the signal ratio in the repeat runs, not every such curve was filed as active; the % refers to the signal ratio)
How it was run: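 CRE-bla HEK293T cells were plated 18 h at 37 °C/5% CO2, pinned with compound in DMSO, then stimulated with NKH477 at 0.25 uM final for 3 h. LiveBLAzer B/G FRET substrate was added and plates incubated 2 h at room temperature.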

[18] = target: Beta-2 adrenergic receptor (Homo sapiens) (UniProt P07550); assay: Adrenergic beta2 receptor (ADRB2) small molecule antagonists, cell-based qHTS assay (AID 1963592); further: series mostly up to about 92 µM; nearly all actives have a fitted effect of over 50% in size
How it was run: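 Cells (CHO, stable ADRB2 overexpression) incubated 18-20hr at 37C; compounds added from DMSO; agonist mix (1nM isoproterenol, 100uM IBMX, 25uM Ro-20-1724) added; 0.5hr RT; d2-cAMP and anti-cAMP-cryptate added; 1hr RT; 665/615 nm read.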

[19] = target: Beta-2 adrenergic receptor (Homo sapiens) (UniProt P07550); assay: Adrenergic beta2 receptor (ADRB2) small molecule agonists, cell-based qHTS assay (AID 1963593);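 further: CHO cells stably overexpressing human ADRB2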
How it was run: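 CHO cells stably over-expressing ADRB2 were plated overnight at 37C, then dosed with compounds plus a stimulation mix containing 100uM IBMX and 25uM Ro-20-1724 for 0.5hr at room temperature. cAMP was measured by HTRF competition, 1hr.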

[20] = target: D(2) dopamine receptor (Homo sapiens) (UniProt P14416); assay: Dopamine D2 receptor (DRD2) small molecule agonists, cell-based qHTS assay (AID 1963594); further: nearly all actives have a fitted effect of over 35% in size
How it was run: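 HEK293 cells stably expressing human DRD2, pre-treated with PDE inhibitor Ro20-1724 (0.1 mM final) and compound 10 min at room temperature, then stimulated with NKH477 (200nM […]) for 30 min. cAMP read by HTRF (665/620 nm).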
On the % scale 0 is the no-effect control and ±100 the full control effect.

Sequence of Muscarinic acetylcholine receptor M1 (Homo sapiens) (P11229 whole entry, looked up): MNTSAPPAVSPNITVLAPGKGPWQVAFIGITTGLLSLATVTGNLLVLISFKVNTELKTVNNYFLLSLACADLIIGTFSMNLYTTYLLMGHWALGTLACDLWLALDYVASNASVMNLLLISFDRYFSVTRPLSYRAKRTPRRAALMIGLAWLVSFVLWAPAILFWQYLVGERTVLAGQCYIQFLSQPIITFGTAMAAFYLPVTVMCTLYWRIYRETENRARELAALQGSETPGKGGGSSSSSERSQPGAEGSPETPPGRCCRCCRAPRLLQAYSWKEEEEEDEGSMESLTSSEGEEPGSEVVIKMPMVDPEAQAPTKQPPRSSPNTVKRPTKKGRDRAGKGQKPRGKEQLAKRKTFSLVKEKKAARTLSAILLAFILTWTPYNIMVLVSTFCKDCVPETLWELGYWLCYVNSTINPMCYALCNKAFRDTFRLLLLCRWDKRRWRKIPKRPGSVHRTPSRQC
Sequence of Beta-2 adrenergic receptor (Homo sapiens) (P07550 whole entry, looked up): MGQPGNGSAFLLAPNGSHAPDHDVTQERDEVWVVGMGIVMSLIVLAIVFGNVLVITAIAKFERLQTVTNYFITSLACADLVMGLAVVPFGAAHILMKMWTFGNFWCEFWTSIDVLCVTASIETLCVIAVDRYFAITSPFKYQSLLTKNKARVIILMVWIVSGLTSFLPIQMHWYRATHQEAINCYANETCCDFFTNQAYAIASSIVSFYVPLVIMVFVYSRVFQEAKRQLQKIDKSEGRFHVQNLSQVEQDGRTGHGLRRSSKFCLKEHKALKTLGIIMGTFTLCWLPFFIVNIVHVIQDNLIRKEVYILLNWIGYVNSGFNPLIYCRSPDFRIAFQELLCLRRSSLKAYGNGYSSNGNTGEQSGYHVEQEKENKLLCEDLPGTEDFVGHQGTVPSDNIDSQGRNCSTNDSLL
Sequence of D(2) dopamine receptor (Homo sapiens) (P14416 whole entry, looked up): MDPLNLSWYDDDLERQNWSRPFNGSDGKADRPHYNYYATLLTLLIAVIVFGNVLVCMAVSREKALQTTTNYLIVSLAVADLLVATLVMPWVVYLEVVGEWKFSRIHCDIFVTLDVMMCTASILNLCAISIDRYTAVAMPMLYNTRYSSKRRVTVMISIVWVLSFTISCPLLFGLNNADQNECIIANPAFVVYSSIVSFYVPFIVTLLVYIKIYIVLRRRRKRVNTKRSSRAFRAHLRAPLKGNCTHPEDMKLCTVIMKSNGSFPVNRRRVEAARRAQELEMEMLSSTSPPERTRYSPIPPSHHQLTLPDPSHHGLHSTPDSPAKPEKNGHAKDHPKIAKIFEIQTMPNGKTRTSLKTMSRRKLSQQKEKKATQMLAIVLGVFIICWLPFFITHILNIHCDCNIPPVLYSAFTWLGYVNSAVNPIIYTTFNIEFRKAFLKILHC
Sequence of KiSS-1 receptor (Homo sapiens) (Q969F8 whole entry, looked up): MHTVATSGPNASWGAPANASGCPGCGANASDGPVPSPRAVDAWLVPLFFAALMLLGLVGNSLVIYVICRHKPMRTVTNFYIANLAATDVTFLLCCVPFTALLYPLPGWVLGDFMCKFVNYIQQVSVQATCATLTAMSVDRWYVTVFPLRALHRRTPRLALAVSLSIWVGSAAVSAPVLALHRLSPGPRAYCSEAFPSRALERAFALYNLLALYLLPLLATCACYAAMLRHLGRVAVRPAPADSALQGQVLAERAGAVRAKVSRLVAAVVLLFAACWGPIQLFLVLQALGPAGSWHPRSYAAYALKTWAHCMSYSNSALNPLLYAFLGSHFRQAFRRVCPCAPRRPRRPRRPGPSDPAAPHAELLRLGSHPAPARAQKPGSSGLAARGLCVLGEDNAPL
Sequence of Gonadotropin-releasing hormone receptor (Homo sapiens) (P30968 whole entry, looked up): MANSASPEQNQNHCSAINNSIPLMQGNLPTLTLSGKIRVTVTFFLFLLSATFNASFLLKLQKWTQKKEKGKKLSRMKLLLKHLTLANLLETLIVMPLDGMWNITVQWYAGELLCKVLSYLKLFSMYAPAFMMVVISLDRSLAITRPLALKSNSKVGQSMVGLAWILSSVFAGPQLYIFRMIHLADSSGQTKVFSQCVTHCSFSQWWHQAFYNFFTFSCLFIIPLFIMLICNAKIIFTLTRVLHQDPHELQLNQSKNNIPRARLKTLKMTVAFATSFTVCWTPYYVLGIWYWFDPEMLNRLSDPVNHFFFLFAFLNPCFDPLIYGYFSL
Sequence of 5-hydroxytryptamine receptor 2A (Homo sapiens) (P28223 whole entry, looked up): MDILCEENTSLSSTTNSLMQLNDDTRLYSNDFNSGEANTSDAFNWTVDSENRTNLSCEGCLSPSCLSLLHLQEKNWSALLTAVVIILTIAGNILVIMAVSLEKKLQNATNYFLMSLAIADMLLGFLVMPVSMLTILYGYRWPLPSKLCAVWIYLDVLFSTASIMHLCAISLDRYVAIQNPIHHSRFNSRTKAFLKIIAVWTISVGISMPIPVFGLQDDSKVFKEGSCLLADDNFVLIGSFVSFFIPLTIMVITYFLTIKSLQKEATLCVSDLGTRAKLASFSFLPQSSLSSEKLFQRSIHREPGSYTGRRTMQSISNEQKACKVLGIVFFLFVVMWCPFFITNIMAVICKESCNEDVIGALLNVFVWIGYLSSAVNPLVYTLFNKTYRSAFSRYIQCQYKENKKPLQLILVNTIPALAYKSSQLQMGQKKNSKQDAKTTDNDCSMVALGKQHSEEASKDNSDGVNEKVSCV

Nc1ccc(S(=O)(=O)Nc2ccc(Cl)nn2)cc1
inactive: Potency [1] | Potency [2] | Potency [3] | Potency [4] | Potency [5] | Potency [6] | Potency [7] | Potency [8] | Potency [9] | Potency [10] | Potency [11] | Potency [12] | Potency [13] | Potency [14] | Potency [15] | Potency [16] | Potency [17] | Potency [18] | Potency [19] | Potency [20]

CCOCCOCC
inactive: Potency [1] | Potency [2] | Potency [3] | Potency [4] | Potency [5] | Potency [6] | Potency [7] | Potency [8] | Potency [9] | Potency [10] | Potency [11] | Potency [12] | Potency [13] | Potency [14] | Potency [15] | Potency [16] | Potency [17] | Potency [18] | Potency [19] | Potency [20]

CCc1occc(=O)c1O
inactive: Potency [1] | Potency [2] | Potency [3] | Potency [4] | Potency [5] | Potency [6] | Potency [7] | Potency [8] | Potency [9] | Potency [10] | Potency [11] | Potency [12] | Potency [13] | Potency [14] | Potency [15] | Potency [16] | Potency [17] | Potency [18] | Potency [19] | Potency [20]

NC(=O)CCCCC(N)=O
inactive: Potency [1] | Potency [2] | Potency [3] | Potency [4] | Potency [5] | Potency [6] | Potency [7] | Potency [8] | Potency [9] | Potency [10] | Potency [11] | Potency [12] | Potency [13] | Potency [14] | Potency [15] | Potency [16] | Potency [17] | Potency [18] | Potency [19] | Potency [20]

CC(=O)c1cc2ccccc2s1
inactive: Potency [1] | Potency [2] | Potency [3] | Potency [4] | Potency [5] | Potency [6] | Potency [7] | Potency [8] | Potency [9] | Potency [10] | Potency [11] | Potency [12] | Potency [13] | Potency [14] | Potency [15] | Potency [16] | Potency [17] | Potency [18] | Potency [19]

CCCCCCCCc1ccc(Nc2ccc(CCCCCCCC)cc2)cc1
inactive: Potency [1] | Potency [2] | Potency [3] | Potency [4] | Potency [5] | Potency [6] | Potency [7] | Potency [8] | Potency [9] | Potency [10] | Potency [11] | Potency [12] | Potency [13] | Potency [14] | Potency [15] | Potency [16] | Potency [17] | Potency [18] | Potency [19] | Potency [20]

C=CCCCCCCCCCCCCCCCC
inactive: activity change, negative = cytotoxicity [1] 2.1% [at 8.39 µM] | activity, positive = activation [2] 1.31% [at 8.39 µM] | activity change [3] 0.969% [at 5.22 µM, stronger effect = higher value] | activation [4] 0.739% [at 6.97 µM] | activation [5] -0.775% [at 5.23 µM] | activation [6] -1.7% [at 5.99 µM] | activation [7] -2.36% [at 5.99 µM] | activity change, negative = cytotoxicity [8] -5.51% [at 5.99 µM] | activity change, negative = cytotoxicity [9] -2.99% [at 5.99 µM] | activity change, negative = cytotoxicity [10] -20.9% [at 5.99 µM] | activation [11] 2.83% [at 5.99 µM] | activity, negative = inhibition [12] -3.97% [at 5.62 µM] | activation [13] -2.29% [at 7.02 µM] | activity, negative = inhibition [14] -31.3% [at 5.58 µM] | activation [15] 1.23% [at 6.97 µM] | activation [16] 0.435% [at 8.39 µM] | activity change, negative = inhibition [17] -13% [at 8.39 µM] | activity change, negative = inhibition [18] -9.53% [at 8.39 µM] | activation [20] 0.185% [at 8.39 µM]
